Shown is part of a subset that was picked to be rich in hits.
Chlamy TAG – inducers of TAG accumulation in Chlamydomonas, primary screen, qHTS, Chlamydomonas reinhardtii. Nile Red fluorescence, 72 h. calls only at 10 µM (by protocol). 44,000 compounds, 0.84% hits. AID 1159537, 2015; call rule not given here;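 note: hits raise Nile Red signal meaning more stored TAG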
Calls only; 0 = inactive; + = active, no number.

SMILES	Chlamy TAG
COc1ccc(CC(=O)NC2CCCC2)cc1	0
O=[N+]([O-])c1cc(Cl)ccc1N1CCN(S(=O)(=O)c2ccc(Cl)cc2)CC1	0
O=[N+]([O-])c1cccc(CN2CCCCCC2)c1	0
O=S(=O)(c1ccc(Cl)c(Cl)c1Cl)N1CCN(c2ccc(F)cc2)CC1	+
COc1ccc(NC(N)=Nc2nc(C)cc(C)n2)cc1	0
c1cc(CN2CCOCC2)cs1	0
Cc1ccc(C(=O)Nc2ccc(I)cc2C)cc1C	0
COc1ccc(-c2nc3c4c5c(sc4ncn3n2)CCCC5)cc1	0
Cc1ccc(OCCCCN2CCCC2)c(Br)c1	+
c1ccc(CCN2CCN(c3ccccc3)CC2)cc1	+
O=C(NCCc1ccccc1)C(Cc1ccccc1)N1C(=O)c2ccccc2C1=O (stereo unspecified)	0
CNCC(=O)NCC12CC3CC(CC(C3)C1)C2	0
O=C(O)CCCOc1cccc([N+](=O)[O-])c1	0
COc1cc(NS(=O)(=O)c2ccc(NC(C)=O)cc2)c(OC)cc1NC(=O)c1ccccc1	0
COc1ccc(N2CCN(C(=O)c3ccc(CN4CCc5ccccc5C4)cc3)CC2)cc1	0
C=CCNC(=O)CN(c1cc(C)cc(C)c1)S(=O)(=O)c1ccc(OC)c(OC)c1	0
COc1ccc(N2CCN(Cc3ccsc3)CC2)cc1	+
Cc1ccc(OCCN2CCCC2)cc1C	0
O=C(Nc1c(C(=O)Nc2ccccc2F)cnn1-c1ccccc1Cl)c1cccs1	0
COc1ccc(CCNC(=O)c2cc3c(n(-c4ccccc4)c2=O)CC(C)(C)CC3=O)cc1OC	0
O=C(Nc1ccc(N2CCN(C(=O)c3ccccc3)CC2)cc1)c1ccc(Cl)cc1Cl	+
COc1ccc(-c2ncnn2-c2sc3c(c2C#N)CCCC3)cc1OC	0
O=[N+]([O-])c1ccc(CNC2CCCCCC2)cc1	+
O=C(Nc1cccc([N+](=O)[O-])c1)c1ccccc1Cl	0
O=C(c1ccccc1)N1CCN(C(=O)c2ccc(Cl)cc2Cl)CC1	0
SMILES	Chlamy TAG
Cc1ccc(S(=O)(=O)Nc2ccc(C(=O)CC(=O)Nc3ccccc3)cc2)cc1	0
O=C(CN1CCCCC1)NC12CC3CC(CC(C3)C1)C2	+
O=C(NC1CCCCCC1)c1ccc([N+](=O)[O-])cc1	0
CCN(CCN(C)C)Cc1ccccc1F	0
O=C(Nc1ccc(S(=O)(=O)N2CCCC2)cc1)c1ccc(Cl)cc1Cl	+
O=C(O)CCSCC(=O)c1ccc(NS(=O)(=O)c2ccccc2)cc1	+
NNC(=O)c1ccc(C(=O)O)cc1	0
COc1cc(CN2CCN(C/C=C/c3ccccc3)CC2)cc([N+](=O)[O-])c1O	0
Cc1cc(Br)ccc1OCC(=O)N1CCCC1	0
COc1ccc(Nc2nc(N)nc(CN(C)C3CCCCC3)n2)cc1	0
CC(=O)N(C1=C(N(C)C)C(=O)c2ccccc2C1=O)c1ccc(F)c(F)c1	0
CC(=O)C1=C(C)OC(N)=C(C#N)C1c1ccc([N+](=O)[O-])cc1 (stereo unspecified)	0
Cc1cc(C)c(S(=O)(=O)NCC#N)c(C)c1	0
O=C(Nc1ccccc1)c1cc(S(=O)(=O)N2CCCCC2)ccc1Cl	0
NC1=C(N2CCCCC2)C(=O)c2ccccc2C1=O	0
O=[N+]([O-])c1ccccc1S(=O)(=O)N1CCN(c2ccc(F)cc2)CC1	0
COc1ccc(CNC2CCCC2)cc1C	0
COc1cc(CN2CCN(c3cccc(Cl)c3)CC2)cc(OC)c1O	0
CC(=O)Nc1ccc(N2C(=O)CC(NCCCN3CCOCC3)C2=O)cc1 (stereo unspecified)	0
c1ccc(N2CCN(Cc3ccsc3)CC2)cc1	+
C=CCc1ccccc1OCC(O)CN1C(C)CCCC1C (stereo unspecified)	0
O=C(O)C1CCCCC1C(=O)Nc1cccc(F)c1 (stereo unspecified)	0
COc1ccc(C(=O)Nc2ncccc2Cl)cc1	0
CC1CCCN(C(=O)COc2ccc(Cl)cc2)C1 (stereo unspecified)	+
CN(Cc1ccc([N+](=O)[O-])cc1)C1CCCCC1	+
SMILES	Chlamy TAG
COc1cccc(N(CC(=O)NCc2ccccc2OC)S(C)(=O)=O)c1	0
Cc1oc(C(=O)O)cc1CSc1ccccc1C(=O)O	0
CN1CCC(N(C)Cc2ccc([N+](=O)[O-])cc2)CC1	0
COc1ccc(CNC2CCSC2)cc1 (stereo unspecified)	+
O=[N+]([O-])c1cccc(CNC2CCCCCC2)c1	+
Cc1ccc(OCCCN2CCCC2)c(Br)c1	0
O=C(NCC12CC3CC(CC(C3)C1)C2)NC1CCCCC1	0
Cc1ccc(C(=O)Nc2ccc(Cl)cc2C)cc1C	+
COc1ccc(N2CCN(Cc3cccs3)CC2)cc1	0
CSc1cccc(NC(=O)c2ccc(N(Cc3ccccc3)S(C)(=O)=O)cc2)c1	0
Cc1ccc(OCCCN2CCCC2)c([N+](=O)[O-])c1	0
CCC(C)Nc1nc(OC)nc(N(C#N)CC(=O)N(c2ccccc2)C(C)C)n1 (stereo unspecified)	0
O=C(CN1CCCCC1)Nc1ncc(Cc2ccc(F)cc2)s1	+
c1ccc(N2CCN(c3ncnc4sc5c(c34)CCC5)CC2)cc1	0
COc1ccc(C2CC(=O)n3c(nc4ccccc43)S2)cc1 (stereo unspecified)	0
Cc1ccc(OCCCCN2CCOCC2)c(C)c1	0
COc1ccc(N2CCN(C(=O)COc3ccc(Cl)cc3)CC2)cc1	0
C=CCNCCCOc1ccc(C(C)C)c(C)c1	0
Cc1ccc(N2CCN(C3C4CC5CC(C4)CC3C5)CC2)cc1 (stereo unspecified)	0
CC(=O)N(C1=C(N(C)C)C(=O)c2ccccc2C1=O)c1cccc(Cl)c1	0
Cc1ccc(-c2cc(C(=O)Nc3ccc(S(N)(=O)=O)cc3)c3ccccc3n2)s1	0
COc1ccc(N2CCN(Cc3cccnc3)CC2)cc1	0
NC(=O)C1CCN(C(=O)c2ccc(CN3CCc4ccccc4C3)cc2)CC1	0
CCC(Oc1ccccc1)C(=O)Nc1nccs1 (stereo unspecified)	0
CC(=O)N(C1=C(N(C)C)C(=O)c2ccccc2C1=O)c1ccc(Cl)c(Cl)c1	+
SMILES	Chlamy TAG
O=C(Nc1ncc(Cc2ccc(F)cc2)s1)C1CCCO1 (stereo unspecified)	0
O=[N+]([O-])c1ccc(CNC2CCCc3ccccc32)cc1 (stereo unspecified)	0
c1ccc(CCN2CCN(Cc3ccccc3)CC2)cc1	0
Cc1ccc(Cn2cnc3sc4c(c3c2=O)CCC4)c(C)c1	0
N#Cc1c(-n2ncnc2-c2cccnc2)sc2c1CCCCC2	+
CCn1c(SCC(=O)Nc2ccc(C)cc2)nnc1-c1cc(OC)c(OC)c(OC)c1	0
COc1c(Cl)cc(C(=O)Nc2cccc(Cl)c2C)cc1Cl	0
Cc1ccc(OCCCCN2CCCC2)cc1C	+
Cc1cccc(OCCCCN2CCCCC2)c1	0
CCC(Cc1ccccc1)NC(=O)c1ccccc1 (stereo unspecified)	0
CC1CCCCC1NCc1ccc([N+](=O)[O-])cc1 (stereo unspecified)	0
CN(C)Cc1cc(CN(C)C)c(O)c(-c2ccccc2)n1	0
COc1cc(CNC2CCC(C)C2)cc(OC)c1 (stereo unspecified)	0
Cc1ccccc1NC(=O)c1ccc(Cl)cc1	0
COCc1cc(C)nc2sc(C(=O)Nc3ccccc3Cl)c(N)c12	0
Clc1cccc(N2CCN(Cc3ccsc3)CC2)c1	+
Cc1ccc(OCCCCN2CCCC2)c(C)c1	+
CN1CCN(CCCc2ccccc2)CC1	0
COc1ccc(C(O)=C2C(=O)C(=O)N(CCN3CCOCC3)C2c2cccc([N+](=O)[O-])c2)cc1 (stereo unspecified)	0
CSc1ccc(CN2CCOCC2)cc1	0
COc1ccc(CNC2CCCC(C)C2)cc1 (stereo unspecified)	+
COc1ccc(CNC2CCCCC2C)cc1 (stereo unspecified)	0
Cc1nnc(N2C(=O)C(=O)C(=C(O)c3ccc(F)cc3)C2c2ccc(Br)cc2)s1 (stereo unspecified)	0
CN1CCC(N(C)Cc2cccc([N+](=O)[O-])c2)CC1	0
Cc1ccc(OCCCCN2CCCCC2)cc1	0
